Compound activity: PubChem, National Center for Advancing Translational Sciences (NCATS)
Only some compounds are listed: those with a hit (about 4.7% of all), similar ones and a draw of the others.
TRHR ag – agonists of human TRH receptor; TRHR cells, calcium flux fluo-8, FDSS agonist mode; P34981; AID 493084; 360,000 tested, 0.18% active; activation, % at 2 µM
Target sequence (P34981 whole entry, looked up): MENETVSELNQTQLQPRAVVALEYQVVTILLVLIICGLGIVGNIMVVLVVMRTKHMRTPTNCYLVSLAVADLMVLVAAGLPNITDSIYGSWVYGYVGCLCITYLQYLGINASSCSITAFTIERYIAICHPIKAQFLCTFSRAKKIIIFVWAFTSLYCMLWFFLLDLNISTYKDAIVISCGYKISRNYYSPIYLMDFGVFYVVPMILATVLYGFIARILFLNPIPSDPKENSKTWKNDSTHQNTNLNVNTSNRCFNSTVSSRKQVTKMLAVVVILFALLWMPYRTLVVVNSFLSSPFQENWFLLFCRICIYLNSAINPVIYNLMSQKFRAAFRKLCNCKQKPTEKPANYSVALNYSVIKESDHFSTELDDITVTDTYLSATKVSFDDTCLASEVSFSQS
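Fluo-8-loaded TRHR cells; 10 s baseline, compound added, kinetic Ca2+ fluorescence read 1/s, agonist mode.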
D1 potentiator – potentiators of human D1 dopamine receptor; HEK293 TREx D1 cells, calcium flux, dopamine EC20 potentiation; potentiation, % at 10 µM; 360,000 tested, 0.036% active; in the data active = potentiation above about 30%
D1 ag – activates the human D1 dopamine receptor | HEK293 T-REx D1 cells, calcium flux, agonist mode | activation, % at 2 µM | 360,000 tested, 1% active | AID 504660
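Tetracycline-induced HEK293 TREx D1 cells, force-coupled to calcium signalling, were dye-loaded with a no-wash calcium kit. Compound was pin-added after a 10 s baseline. Fluorescence was read kinetically at 1 cycle/s for 180 s, with calcium rises flagged as agonism.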
D1 antagonist – blocks dopamine activation of the human D1 receptor; 360,000 tested, 3.2% active; HEK293 TREx D1 cells, calcium flux, dopamine EC80; stronger effect = lower value; activity change, negative = inhibition, % at 10 µM; in the data active = activity change below about -30%
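Kinetic fluorescence of a calcium dye serves as the read-out. D1-expressing Hek293 Trex cells, induced overnight at 30 C, are exposed to compound for 180 s before an EC80 dopamine addition, then read 180 s further.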
TRHR enhancer – allosterically enhances the human TRH receptor. AID 493056. enhancement, % at 2 µM. 360,000 tested, 0.66% active. TRHR cells, fluo-8 calcium fluorescence, EC20 TRH enhancement. P34981; in the data active = enhancement above about 30%
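Enhancer read-out: after compound pinning and an initial kinetic agonist-mode read, an EC20 of TRH (10 nM final) was injected and fluo-8 calcium signal (Ex 480/Em 530) followed at 1 s/cycle for 100 cycles in TRHR-expressing cells.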
A number is an active result. Cut-off read from the data, not from the text of the source, unless noted: active = activation above about 30%; inactive = the rest.

`Cc1cccc(N2C(=O)CSC23CCCCC3)c1` gave TRHR ag inactive, D1 potentiator inactive, D1 ag inactive, D1 antagonist -34 and TRHR enhancer inactive.
For C=CCN1C(=O)/C(=C/c2ccc(O)c(OC)c2)S/C1=N/c1nccs1 the results were TRHR ag 72, D1 potentiator inactive, D1 ag 130, D1 antagonist inactive and TRHR enhancer inactive.
`COc1cc(NC(=O)c2ccc3c(c2)OCO3)c2ncccc2c1` gave TRHR ag inactive, D1 potentiator inactive, D1 ag inactive, D1 antagonist -30.7 and TRHR enhancer inactive.
O=C(Nc1ccc(N2CCOCC2)cc1)Nc1ccc(Cl)c(Cl)c1 was read as TRHR ag inactive, D1 potentiator inactive, D1 ag inactive, D1 antagonist -30.8 and TRHR enhancer inactive.
COc1ccc(/C=C/CN2CCC(CO)(Cc3ccccc3Cl)CC2)cc1 was read as TRHR ag inactive, D1 potentiator inactive, D1 ag 109, D1 antagonist inactive and TRHR enhancer inactive.
CCCc1cc(C(=O)Nc2cccc([N+](=O)[O-])c2)cs1 was read as TRHR ag inactive, D1 potentiator inactive, D1 ag inactive, D1 antagonist -32.2 and TRHR enhancer inactive.
`CCOC(=O)c1cnc2c(-c3ccccc3)cnn2c1N` gave TRHR ag inactive, D1 potentiator inactive, D1 ag inactive, D1 antagonist inactive and TRHR enhancer inactive.
Cc1cc(C)n(CC(O)CN(c2ccccc2)S(=O)(=O)c2ccccc2)n1 (centres undefined) was read as TRHR ag inactive, D1 potentiator inactive, D1 ag inactive, D1 antagonist inactive and TRHR enhancer inactive.
For O=C(COc1ccc(Br)cc1CNC1CCCC1)Nc1ccccc1 the results were TRHR ag inactive, D1 potentiator inactive, D1 ag 34, D1 antagonist inactive and TRHR enhancer inactive.
For CC(O)CNCCNCc1c(OCc2ccccc2)ccc2ccccc12 (centres undefined) the results were TRHR ag inactive, D1 potentiator inactive, D1 ag 122, D1 antagonist inactive and TRHR enhancer inactive.
Screening CCSC1=N/C(=C/c2ccsc2)C(=O)N1c1ccccc1 returned TRHR ag inactive, D1 potentiator inactive, D1 ag inactive, D1 antagonist -72 and TRHR enhancer inactive.
Screening O=C(COc1cccc2c1CCN(Cc1ccccc1F)C2=O)N1CCOCC1 returned TRHR ag inactive, D1 potentiator inactive, D1 ag inactive, D1 antagonist inactive and TRHR enhancer inactive.
For Cc1ccc(S(=O)(=O)N2CCC3(CC2)OCCO3)cc1 the results were TRHR ag inactive, D1 potentiator inactive, D1 ag inactive, D1 antagonist -31.5 and TRHR enhancer inactive.
`CCOCc1c(C(=O)NCc2ccccc2CN2CCCC2)oc2ccccc12` gave TRHR ag inactive, D1 potentiator inactive, D1 ag inactive, D1 antagonist -30 and TRHR enhancer inactive.
Screening COC(=O)c1ccc(NC(=O)Nc2nnc(N(C)C3CCCCC3)s2)cc1 returned TRHR ag inactive, D1 potentiator inactive, D1 ag inactive, D1 antagonist -55 and TRHR enhancer inactive.
Screening COc1cccc(NC(=O)CSc2nc3n[nH]c(C)c3c(=N)n2-c2cccc(OC)c2)c1 returned TRHR ag inactive, D1 potentiator inactive, D1 ag inactive, D1 antagonist -30.9 and TRHR enhancer inactive.
Screening Cc1c(C(=O)Nc2cc(F)cc(F)c2)cnn1-c1ccccc1 returned TRHR ag inactive, D1 potentiator inactive, D1 ag inactive, D1 antagonist -32.4 and TRHR enhancer 37.2.
For O=[N+]([O-])c1ccc2[nH]c(O)c(N=Nc3ccc(F)cc3)c2c1 the results were TRHR ag inactive, D1 potentiator inactive, D1 ag inactive, D1 antagonist inactive and TRHR enhancer inactive.
For Cc1noc(NS(=O)(=O)c2ccc(NC(=O)C(Cl)(Cl)Cl)cc2)c1C the results were TRHR ag inactive, D1 potentiator inactive, D1 ag inactive, D1 antagonist inactive and TRHR enhancer inactive.
COc1cc(C)nc(-c2csc(C)n2)n1 was read as TRHR ag inactive, D1 potentiator inactive, D1 ag inactive, D1 antagonist inactive and TRHR enhancer 31.
Screening Cc1ccc(OC(=O)c2sc3ncn(C)c(=O)c3c2C)cc1 returned TRHR ag inactive, D1 potentiator inactive, D1 ag inactive, D1 antagonist inactive and TRHR enhancer inactive.
`CC(C)(CC(=O)NCc1ccc(Cl)cc1Cl)CC1=NS(=O)(=O)c2ccccc2N1` gave TRHR ag inactive, D1 potentiator inactive, D1 ag inactive, D1 antagonist -51 and TRHR enhancer inactive.
`COc1ccc(Cl)cc1NC(=O)CN(c1cc(C)cc(C)c1)S(=O)(=O)c1c(C)n[nH]c1C` gave TRHR ag inactive, D1 potentiator inactive, D1 ag inactive, D1 antagonist inactive and TRHR enhancer inactive.
`CCOC(=O)c1ccc(NC(=S)NC(=O)c2cncc(Br)c2)cc1` gave TRHR ag inactive, D1 potentiator inactive, D1 ag inactive, D1 antagonist inactive and TRHR enhancer inactive.
For CC(OC(=O)CCC(=O)c1ccc(F)cc1)C(=O)NC1CCCCC1C (centres undefined) the results were TRHR ag inactive, D1 potentiator inactive, D1 ag inactive, D1 antagonist inactive and TRHR enhancer inactive.
For C/C(CCc1ccco1)=N\NC(=O)CNc1c(Br)cc(Br)cc1Br the results were TRHR ag inactive, D1 potentiator inactive, D1 ag inactive, D1 antagonist -44 and TRHR enhancer inactive.
`CCc1ccc(N2CCn3c2nc2c3c(=O)n(Cc3c(F)cccc3Cl)c(=O)n2C)cc1` gave TRHR ag inactive, D1 potentiator inactive, D1 ag inactive, D1 antagonist inactive and TRHR enhancer inactive.
`c1ccc(-c2nn3c(Cn4cnc5ccccc54)nnc3s2)cc1` gave TRHR ag inactive, D1 potentiator inactive, D1 ag inactive, D1 antagonist -33 and TRHR enhancer inactive.
For Cc1cc(C)cc(OCC(=O)N/N=C/c2ccc([N+](=O)[O-])o2)c1 the results were TRHR ag inactive, D1 potentiator inactive, D1 ag inactive, D1 antagonist -37.8 and TRHR enhancer inactive.
Nc1c(C(=O)C2CC2)sc2nc(-c3cccs3)cc(C(F)(F)F)c12 was read as TRHR ag 53, D1 potentiator inactive, D1 ag 173, D1 antagonist inactive and TRHR enhancer inactive.
`CCc1nc(C)c(C#N)c2cc(OC)c(OC)cc12` gave TRHR ag inactive, D1 potentiator inactive, D1 ag inactive, D1 antagonist -33.6 and TRHR enhancer inactive.
`Cn1cc(Cl)c(C(=O)Nc2cnn(Cc3ccc(F)cc3)c2)n1` gave TRHR ag inactive, D1 potentiator inactive, D1 ag inactive, D1 antagonist -42 and TRHR enhancer inactive.
For Cc1ccc(S(=O)(=O)CCC(=O)NC2CCCCC2)cc1 the results were TRHR ag inactive, D1 potentiator inactive, D1 ag inactive, D1 antagonist inactive and TRHR enhancer inactive.
